# Most compounds without a hit are left out; they make up all but 2.2% or so of the library.
# VACV Venus inh: qHTS for Stage-Specific Inhibitors of Vaccinia Orthopoxvirus: Venus Reporter Primary qHTS; Vaccinia virus Venus reporter expression, fluorescence; 0.46% of 330,000 active; Potency, µM (highest dose often 36.5 µM), for inactives: at the top dose activity change, negative = inhibition, usual class: inhibitors; calls by dose curve; tested in A549 cells; note: nearly all actives have a fitted effect of over 30% in size
# VACV mCherry inh: qHTS for Stage-Specific Inhibitors of Vaccinia Orthopoxvirus: mCherry Reporter Primary qHTS. Vaccinia virus mCherry reporter infection, fluorescence. Potency, µM (series often up to 36.5 µM), for inactives: top-dose activity change, negative = inhibition, usual class: inhibitors. 0.63% of 310,000 active; calls by dose curve; tested in A549 cells; note: nearly all actives have a fitted effect of over 35% in size
# Giardia FBPA inh: qHTS Assay for Inhibitors of Fructose-1,6-bisphosphate Aldolase from Giardia Lamblia | 0.71% of 290,000 active | A8B2U2 | purified Giardia FBPA | Potency, µM (highest dose often 59.6 µM), for inactives: at the top dose activity, negative = inhibition, actives largely listed as inhibitors | AID 2451, 2010; active = well fitted inhibition curve with a large enough effect; inconclusive = small, poorly fitted or top-dose-only effect, or effect the other way; note: nearly all actives have a fitted effect of over 55% in size
# Target sequence (A8B2U2 whole entry, looked up): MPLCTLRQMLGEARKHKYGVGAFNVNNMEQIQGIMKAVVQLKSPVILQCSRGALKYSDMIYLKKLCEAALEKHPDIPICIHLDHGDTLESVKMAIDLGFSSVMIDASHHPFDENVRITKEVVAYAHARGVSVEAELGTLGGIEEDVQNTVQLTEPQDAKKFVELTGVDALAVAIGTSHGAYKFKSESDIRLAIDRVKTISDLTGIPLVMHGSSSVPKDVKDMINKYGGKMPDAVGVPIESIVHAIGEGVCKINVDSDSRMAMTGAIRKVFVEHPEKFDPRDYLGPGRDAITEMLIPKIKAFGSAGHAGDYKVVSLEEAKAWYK
#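 40 nM FBPA preincubated 10 min at RT with compound (up to 57.5 uM final), then substrate plus GAPDH/TPI/NAD/arsenate coupling and diaphorase/resazurin added. Fluorescence read after 20 min at RT, 525/598 nm.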
# FMDV antiviral: High Throughput Screening for Foot and Mouth Disease Virus Antivirals. AID 1159524, 2015. 1.2% of 410,000 active. Potency, µM (titrated, usually from 57.9 µM), for the others: top-dose activity change, negative = inhibition, actives largely listed as inhibitors. FMDV antiviral cell-based qHTS; calls by dose curve; tested in HEK293T cells; note: read-out not given here; nearly all actives have a fitted effect of over 45% in size
# * marks the source's active call; other numbers are inactive results; i = inactive; ? = inconclusive; . = no result given; [ ] = dose if it differs, or a comment. % is set by controls: 0 for no effect and ±100 for the full control effect; potency is the fitted concentration of half-maximal effect.
SMILES,VACV Venus inh,VACV mCherry inh,Giardia FBPA inh,FMDV antiviral
CC1CN(CCC(=O)NCc2ccc3ncccc3c2)Cc2cc(Cl)ccc2O1 (stereo not drawn),7.6%,-7.7%,.,-4.5%
COc1nc(OC)nc(Oc2ccc(Cl)cc2[N+](=O)[O-])n1,-3.7%,i,6.2%,-16.9%
CCN(CC)CCNC(=O)c1cnn(-c2nccc(-c3cc4ccccc4o3)n2)c1C,-3.8%,-14.4%,.,-9.3%
Clc1cccc(-c2nc(-c3ccccn3)no2)c1,-16.5%,-19.3%,0.0%,?
O=[N+]([O-])c1ccc(Cl)cc1Sc1nc2ccccc2o1,-12.1%,-27.2%,0.3%,-34.7%
CCOCCOC(=O)c1[nH]c2c(c1C)C(=O)CC(c1cc(OC)c(OC)c(OC)c1)C2 (stereo not drawn),-15.4%,1.5%,1.4%,28.2µM*
CCn1c(/C=C2/C(=O)N(C)c3ccccc32)nc2ccccc2c1=O,-6.5%,-9.9%,2.0%,?
COc1ccc(/C=C2\SC(c3ccc(C)cc3)=NC2=O)cc1OC,-8.5%,-13.3%,?,.
CCOC(=O)c1cccc(NC(=O)/C=C/c2ccc3c(c2)OCO3)c1,?,-23.2%,-5.0%,39.8µM*
CC(=O)OC1CC2(O)C3CCC4CC(O)CCC4(C)C3CCC2(C)C1C1=CC(=O)OC1 (stereo not drawn),?,35.5µM*,.,?
Cc1ccc2nc(NC3=NC4(CCCC4)C4=C(CCCC4=O)N3)oc2c1,.,.,.,39.8µM*
CC(=O)Nc1ccc(Nc2nc(C)nc3c2oc2ccccc23)cc1,.,.,-9.9%,?
CCOC(=O)/C(=C/c1ccc(OC(F)F)cc1)C1=Nn2c(nnc2-c2ccc(Cl)cc2)SC1,11.2µM*,?,.,12.6µM*
CC(=O)N1c2ccc(S(=O)(=O)NCC3CCC(C(=O)NCc4ccccc4)CC3)cc2CC1C (stereo not drawn),0.0%[7.34 µM],2.1%[7.34 µM],.,-4.9%
COc1cc(NC(=S)NCCCN2CCOCC2)c(OC)cc1Cl,-5.4%,i,6.8%,-2.4%
Oc1cc(-c2ccccc2)c2ccccc2c1,-21.4%,-25.1%,5.61µM*,5.0%
C=CCN1C(=O)N/C(=C/c2ccc(C)o2)C1=O,.,.,15.8µM*,11.7%
CCN(CC)CCN(C)C(=O)c1ccc(-c2ccccc2)nc1N(C)C,-6.7%,-6.5%,.,-2.3%
Nc1cc(=O)[nH]c(SCC(=O)N2CCN(S(=O)(=O)c3ccc4ccccc4c3)CC2)n1,2.1%,0.4%,6.3%,-6.8%
Cc1cc(C)c(C#N)c(SCCS(=O)(=O)c2ccc(C(C)(C)C)cc2)n1,4.47µM*,3.55µM*,4.5%,-19.7%
Cc1ccc(C)c(NC(=O)CN(C)C(=O)[C@@H](NC(=O)c2ccc(C(C)(C)C)cc2)C(C)C)c1,14.1µM*,28.2µM*,-17.4%,?
O=C(NC1CCS(=O)(=O)C1)c1ccc(Br)s1 (stereo not drawn),-13.2%,-6.0%,.,-15.2%
CCC1(C2CCN(C(=O)c3coc4c3C(=O)CCC4)CC2)NC(=O)N(CCc2scnc2C)C1=O (stereo not drawn),1.7%,-3.7%,.,11.4%
C[C@@H]1CN([C@H](C)CO)C(=O)c2cc(Br)cnc2O[C@H]1CN(C)C(=O)Cc1ccncc1,1.26µM*,?,.,-4.8%
CCOc1cc(CNCCc2ccc(S(N)(=O)=O)cc2)ccc1OCc1ccc(Cl)cc1,11.2µM*,.,-6.1%,?
SMILES,VACV Venus inh,VACV mCherry inh,Giardia FBPA inh,FMDV antiviral
O=C(Nc1ccc2oc(-c3ccccc3F)nc2c1)c1ccc2c(c1)OCCO2,-29.1%,i,-8.9%,35.5µM*
CCOc1ccc(NC(=O)COC(=O)c2ccccc2OCC(=O)N(C)C)cc1,-12.4%,-7.1%,.,.
O=C(Nc1ccc(N2CCOCC2)cc1)c1ccc([N+](=O)[O-])o1,?,11.2µM*,2.5%,27.1%
CCc1ccc(NC(=O)C2CCC(CNS(=O)(=O)c3ccc4c(c3)CC(C)N4C(C)=O)CC2)cc1 (stereo not drawn),-11.6%[7.34 µM],-9.2%[7.34 µM],.,17.8µM*
O=c1[nH]cnc2c1cnn2Cc1ccccc1Cl,.,.,-1.7%,0.3%
Cc1cnc(-n2ncc(C(=O)N(C)Cc3cccc4ncccc34)c2C(C)C)nc1-c1ccc(F)cc1,-16.1%,i,.,-16.6%
O=C(Nc1c(F)cccc1F)c1ccc2c(c1)CCN2S(=O)(=O)c1ccccc1,-24.6%,-12.8%,-13.5%,0.316µM*
CC(N)(Cc1ccc(O)cc1)C(=O)O (stereo not drawn),.,.,-1.3%,.
Cn1c(C(=O)NCc2cccs2)cc2oc3ccccc3c21,-2.5%,10µM*,13.9%,12.0%
Cc1occc1C(=O)Nc1cccc(-c2nc(CNC(=O)c3ccc(N4CCCCC4)cc3)c(C)o2)c1,-2.7%,-10.0%,.,19.9%
